In the library only some 3.4% were active in any assay of this set; here they are far more common.
GPR151 ag: activates the human receptor GPR151. PathHunter beta-arrestin GPR151 cells, luminescence. activation, % at 11.2 µM. 1% of 650,000 active. Q8TDV0; in the data active means activation above about 4.9%
FBW7 act: activators of human E3 ligase FBW7. Q969H0. AlphaScreen FBW7–phospho-cyclin E peptide binding, activator screen. normalized activity (activation), % at 26.1 µM. 0.13% of 650,000 active. AID 1259310; in the data active means normalized activity above about 1.9%;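 further: purified mutant Fbw7 with reduced substrate affinity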
MITF primary: human MITF inhibition, primary screen; AlphaScreen MITF homodimerization, bead proximity signal; inhibition, % at 2.6 µM; 0.91% of 650,000 active; O75030; in the data active means inhibition above about 50%
Target sequence (O75030 whole entry, looked up): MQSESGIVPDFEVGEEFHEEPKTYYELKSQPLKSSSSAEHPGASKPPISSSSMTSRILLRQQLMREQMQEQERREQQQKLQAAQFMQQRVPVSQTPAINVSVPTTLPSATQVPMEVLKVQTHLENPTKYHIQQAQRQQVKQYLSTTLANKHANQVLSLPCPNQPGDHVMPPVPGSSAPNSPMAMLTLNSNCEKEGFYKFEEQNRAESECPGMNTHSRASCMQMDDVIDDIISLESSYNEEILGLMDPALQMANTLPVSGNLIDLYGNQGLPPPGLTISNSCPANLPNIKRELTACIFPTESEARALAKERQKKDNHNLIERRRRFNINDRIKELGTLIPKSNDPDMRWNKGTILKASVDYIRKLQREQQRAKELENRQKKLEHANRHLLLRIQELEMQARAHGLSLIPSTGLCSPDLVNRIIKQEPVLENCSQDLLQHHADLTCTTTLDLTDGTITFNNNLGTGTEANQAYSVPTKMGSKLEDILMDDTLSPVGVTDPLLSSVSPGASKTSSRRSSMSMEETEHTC
TEAD-YAP block: TEAD-YAP interaction inhibition. HEK-TIYL cells, TEAD-Gal4/YAP UAS-luciferase luminescence. inhibition, % at 9.12 µM. 1.4% of 640,000 active. AID 1259422; in the data active means inhibition above about 32%
MITF confirm: human MITF inhibition, confirmation. shares compounds with MITF primary. AlphaScreen MITF homodimerization, biotin/His-MITF beads. inhibition, % at 2.6 µM. 16% of 4,700 active. AID 1259372;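 active means inhibition above a cutoff derived from the DMSO control wells, cut at about 28% in these data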;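 further: inhibitors lower the bead chemiluminescence by keeping MITF from dimerizing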
AlphaScreen DR: AlphaScreen optical interference, dose response counter-screen; shares compounds with MITF primary; AlphaScreen optical interference counterscreen, cell-free; IC50, µM; 6% of 480 active; call rule not given here
AlphaScreen intf2: counter-screen: compounds optically interfering with AlphaScreen; shares compounds with MITF primary; LysRS AlphaScreen counterscreen, signal interference, triplicate; inhibition, % at 2.6 µM; 7.6% of 4,700 active; AID 1259376;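 active means inhibition above a cutoff derived from the DMSO control wells, cut at about 30% in these data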
Large screens that a line does not name were inactive (follow-up assays come after a bar, where shown).

COCCCNCCCCOc1ccc(C(C)C)c(C)c1	MITF primary 58 | MITF confirm inactive | AlphaScreen intf2 inactive
COc1ccc(-c2cnc3ccc(NC4CCOCC4)nn23)cc1OC	none
CCOc1ccccc1CN(CCc1ccc2c(c1)OCO2)Cc1ccccn1	MITF primary 84 | MITF confirm inactive | AlphaScreen intf2 inactive
FC(F)(F)c1ccccc1CN1CCN(C2CCCCC2)CC1	MITF primary 69 | MITF confirm inactive | AlphaScreen intf2 inactive
Cc1cc(C)n2nc(SCc3ccc(Cl)cc3)nc2n1	none
N#CCCn1cc(/C=N/O)c(-c2ccccc2)n1	none
CCOC(=O)N1CCN(C(=O)CN2CCN(CC)CC2)CC1	MITF primary 71 | MITF confirm inactive | AlphaScreen intf2 inactive
CCN(CCN(C)C)Cc1ccc(F)cc1F	MITF primary 60.3 | MITF confirm inactive | AlphaScreen intf2 inactive
COc1cccc(COC(=O)Nc2ccc(-c3cn[nH]c3)cc2N(C)CCN(C)C)c1	MITF primary 68 | MITF confirm 73 | AlphaScreen DR inactive | AlphaScreen intf2 inactive
CC1=C(C(=O)OC(C)C)C(c2ccccc2OC(C)C)C2=C(CC(C)(C)CC2=O)N1 (centres undefined)	none
COc1cccc(CC(C2CCN(C(=O)CSC)CC2)N(C)Cc2ccccn2)c1 (centres undefined)	MITF primary 52.2 | MITF confirm inactive | AlphaScreen intf2 33.6
CC(C)NC(=O)CNCc1ccc2c(c1)OCO2	none
CC(=O)NS(=O)(=O)c1ccc(NC(=O)c2ccc([N+](=O)[O-])o2)cc1	MITF primary 64 | MITF confirm 40 | AlphaScreen DR inactive | AlphaScreen intf2 inactive
CC(C)COc1ccc2c(c1)Sc1ccccc1N2CCN(C)C	MITF primary 54 | MITF confirm inactive | AlphaScreen intf2 inactive
CCOc1ccccc1OCCOCCNC(C)CC (centres undefined)	MITF primary 77 | MITF confirm inactive | AlphaScreen intf2 inactive
CCC(=O)Nc1cccc2ncccc12	none
O=C(O)Cc1cc(=O)n(-c2ccccn2)[nH]1	MITF primary 117 | MITF confirm 118 | AlphaScreen intf2 100
COCCNCCOc1cccc(Cl)c1Cl	MITF primary 72 | MITF confirm inactive | AlphaScreen intf2 inactive
COC(=O)c1cc(NC(=O)c2cccs2)c(=O)n2c(=O)c3c(C)c(C)sc3[nH]c12	none
O=S(=O)(Nc1ccc(S(=O)(=O)Nc2ccccc2)cc1)c1ccccc1	none
c1ccc(-c2ccccc2OCCCCN2CCOCC2)cc1	MITF primary 77 | MITF confirm inactive | AlphaScreen intf2 inactive
Cn1cc(-c2ncoc2-c2ccnc(Nc3ccc(N4CCOCC4)cc3)c2)cn1	none
Cc1cc(C)c(OCCOCCNCCN)c(C)c1	MITF primary 70 | MITF confirm inactive | AlphaScreen intf2 inactive
COc1ccccc1NC(=O)CN1CCN(c2nccn2-c2ccc(C)cc2)CC1	none
CC1CCN(CC(=O)Nc2ccc(N3CCCC3)cc2)CC1	MITF primary 55 | MITF confirm inactive | AlphaScreen intf2 inactive
COc1cc(CN2CCN(Cc3ccc(F)cc3)CC2)cc(OC)c1OC	MITF primary 84 | MITF confirm inactive | AlphaScreen intf2 inactive
COc1cc(OC)c(OC)cc1CN1CCN(C(=O)c2ccncc2)CC1	MITF primary 56 | MITF confirm inactive | AlphaScreen intf2 inactive
FC(F)(F)c1ccccc1NC(=S)NN1CCOCC1	none
CC(C)(C)C1=Nc2ccccc2NC(=O)C1	none
Cc1ccc(N(C(=O)Cc2cccc(C)c2)C2C=CS(=O)(=O)C2)cc1 (centres undefined)	none
C=CCc1ccccc1OCCN1CCCC1	none
COc1cccc(CN2CCN(S(=O)(=O)c3ccccc3)CC2)c1OC	none
O=S(=O)(O)c1cc(S(=O)(=O)O)c2cc(O)c(S(=O)(=O)O)cc2c1	MITF primary 60 | MITF confirm 67 | AlphaScreen DR inactive | AlphaScreen intf2 inactive

Assay outcomes (PubChem BioAssay)
